Test results taken from PubChem BioAssay AID652054 (National Center for Advancing Translational Sciences (NCATS), 2013).
The campaign covered roughly 360,000 compounds. About 9,100 (2.5%) were called active. Another 4% or so got no clear call; they are omitted. Rule as the data show it: active = max response below about -50%; inconclusive = no clear call, values can overlap the other calls; inactive = above that. For the sample, actives were picked, then their nearest neighbours and some compounds at random.

biological target: D(3) dopamine receptor (Homo sapiens) (UniProt P35462); assay: qHTS of D3 Dopamine Receptor Antagonist: qHTS; conditions: D3R cells, DiscoveRx beta-arrestin luminescence, antagonist mode; stronger effect = lower value
Sequence (P35462 whole entry, looked up): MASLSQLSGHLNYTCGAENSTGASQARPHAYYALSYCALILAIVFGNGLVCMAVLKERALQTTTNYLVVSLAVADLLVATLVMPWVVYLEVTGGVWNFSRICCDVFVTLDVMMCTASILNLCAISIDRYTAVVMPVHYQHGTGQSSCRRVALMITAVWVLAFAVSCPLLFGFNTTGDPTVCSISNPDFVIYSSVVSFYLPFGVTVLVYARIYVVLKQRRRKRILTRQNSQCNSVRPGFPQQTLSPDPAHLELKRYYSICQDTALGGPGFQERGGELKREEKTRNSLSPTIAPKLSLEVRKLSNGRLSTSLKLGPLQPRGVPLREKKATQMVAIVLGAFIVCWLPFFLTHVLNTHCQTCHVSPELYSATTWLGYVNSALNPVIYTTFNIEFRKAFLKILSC
From the text: D3 DARs represent a very important target for the treatment of several neuropsychiatric disorders. Indeed, one of the most promising therapeutic applications for the D3 DAR is in the area of addiction and related disorders. […] These findings have been observed with a number of addictive substances including cocaine, amphetamine, nicotine, and alcohol. […] Antagonism of the D3 DAR may also be therapeutic in the treatment of schizophrenia or psychosis. […] Since the D3 DAR is expressed in areas of the CNS associated with the control of mood and emotion, it has been hypothesized that selective antagonism of the D3 DAR may be effective in treating psychosis without inducing the motor side effects typically seen with D2 DAR antagonists.
This part of the project aims to discover novel antagonist.
NIH Chemical Genomics Center [NCGC]
NIH Molecular Libraries Probe Centers Network [MLPCN]
Assay Submitter (PI): David Sibley, NINDS
Freshly passaged cells are plated in 1536 well white, solid bottom plates at a density of 1500 cells/well in 3microl of complete media. After an overnight incubation at 37 degrees C in 5% CO2, cells are loaded with 23nl of test compound from the compound library (as well as dopamine controls) using a 1536 pintool and incubated at 37 degrees C for 90 minutes. Two microliters of DiscoveRx reagent is then added to all cells, and they are incubated for an additional 30 - 60 minutes at room temperature. Following incubation, luminescence is measured on a ViewLux CCD-based luminometer reader using a 20 sec exposure time.
% is scaled to controls: 0 for no effect and ±100 for the full control effect.

Max response, negative = inhibition, active:
COC(=O)CN1C(C)=Nc2ccc(Br)cc2C1c1ccccc1 (centres undefined) -64%, Cc1ccccc1CN1CCN(C(=O)c2cccc(F)c2)CC1 -63.6%, COc1ccc(NC(=O)CCN2CCCC2)c(OC)c1 -50.5%, COC(=O)Cc1c(O)ccn(Cc2cccc(C(F)(F)F)c2)c1=O -71.6%, O=C(c1cc2ccccc2o1)N1CCN(Cc2ccccc2)CC1 -77.4%, Cc1nc2c(OCc3ccc(Cl)cc3Cl)cccn2c1N(C)CC1CC1 -58.1%, O=C(CSC1=Nc2ccccc2C2=NC(c3ccccc3)C(=O)N12)NCC1CCCO1 (centres undefined) -66.9%, CCCNC(=O)C1(C)CCN(Cc2csc(-c3ccc(Cl)cc3)n2)C1 (centres undefined) -103%

Max response, negative = inhibition, inactive:
Cc1ccc(CNCc2ccc3c(c2)OCO3)c(C)c1 -3.23%, CCc1ccc(OCC(O)CN2CCN(CCO)CC2)cc1 (centres undefined) 18.7%, OC[C@@H]1CN(Cc2ccc3c(c2)OCO3)C[C@H](n2cnc3c(NCc4ccco4)ncnc32)O1 -5.45%, CCNC(=S)Nc1ccc2c(c1)c(=O)n(C)n2Cc1ccc(Cl)cc1 8.41%, COc1ccc(/C(C)=N\NC(=O)c2ccc(-c3ccccc3)cc2)c(F)c1 -25.6%, O=c1[nH][nH]c2c1[C@H](c1ccc(Cl)cc1)O[C@H](CCc1ccccc1)C2 -23.3%, COc1ccc(S(=O)(=O)Nc2ccc3cn[nH]c3c2)cc1[N+](=O)[O-] -18.8%, COCC(C)NCc1cc(Br)ccc1OC (centres undefined) 13.9%, CC=CCn1c(SCCCc2ccccc2)nc2c1c(=O)[nH]c(=O)n2C 41.3%, COc1ccc(C(CNC(=O)CSc2ccccc2)N2CCOCC2)cc1 (centres undefined) 19.6%, CNc1cncc(-c2cccc(C(=O)N3CCOCC3)c2)n1 13.3%, O=C(NCc1nnnn1-c1ccc(Cl)cc1)c1ccc([N+](=O)[O-])o1 10.2%, CCN(CC)CCN(C)C(c1ccnc2ccccc12)c1nnnn1-c1ccc2c(c1)OCCO2 (centres undefined) 0%, CC(=O)N1CCN(CC(C)(C)NS(=O)(=O)c2ccc(C)cc2)CC1 0.902%, O=C(CO/N=C/c1ccccc1OC(F)F)NC1CCCC1 8.59%, OC(c1ccccc1)c1nc(-c2cnc3ccccc3c2)cs1 (centres undefined) 4.32%, O=C(CC1NCCNC1=O)Nc1ccc(Oc2ccccc2)cc1 (centres undefined) 24.3%, CCc1nc2c(OCCC3CCCCC3)cccn2c1N(C)C(=O)c1ccco1 -17.4%, CCc1nc2ccc(C(=O)Nc3ccc(OC)c(OC)c3)cn2c1N(C)C(=O)c1cccc(OC)c1 -28%, Nc1[nH]c(C(=O)c2ccccc2)c(-c2ccc(Br)cc2)c1C(=O)NC1CC1 6.89%, CCCCc1c(-c2ccc(Br)cc2)ncn1CCc1ccccc1OC 65.6%, O=C(CN1C(=O)c2cccc3cccc1c23)Nc1ccccc1 5.41%, COCCCn1cc(CN2CC(N(C)C)CS2(=O)=O)nn1 (centres undefined) -10.8%, O=C(CSc1nc2cccc(F)c2c(=O)n1-c1ccccc1)Nc1ccc2c(c1)CCC2 -3.93%, O=C1CCN(CCc2ccccc2)CCN1CCOc1ccccc1 -8.76%, Cc1ccc(C(=O)NC2CC(C)(C)NC(C)(C)C2)c(C)c1 39.4%, CCc1cc(C(=O)c2ccc(OC)cc2)c(NC(=O)CN2CCN(C)CC2)s1 -7.92%, COc1ccccc1CN1CCCC(N2CCN(c3ccc(F)cc3)CC2)C1 (centres undefined) 4.28%, CCNC(=O)C1(C)CCCN(C(=O)c2ccc3ccccc3n2)C1 (centres undefined) 0%, COC(=O)c1cc(NC(=O)Cc2ccccc2[N+](=O)[O-])ccc1Cl -7.17%, COc1ccc(C(O)c2nc(-c3ccc4c(c3)OCO4)cs2)cc1 (centres undefined) 4.32%, CC1(C)NC(=O)N(CC(=O)Nc2ccc(-c3ccccc3)cc2)C1=O 16.4%, COc1ccc(-c2cc(NC=O)c3ncc(-c4cccc(C(=O)N(C)C)c4)n3c2)c(OC)c1 -2.96%, O=C1C=C(c2ccc(Cl)cc2)C(=O)N1Nc1ccccc1 -22.9%, Cn1nnnc1SCC(=O)N1CCN(C(c2ccccc2)c2ccccc2)CC1 2.83%, Cc1ccccc1C#CC1=CC(=O)CC(C)(C)C1 -9.95%
